The source of these data is ChEMBL document CHEMBL4296182, “CO-ADD screening of NIH NCI Diversity Set V”.

Measured potencies and affinities stand elsewhere.

The Inhibition is the drop in the measured response relative to a control, in per cent.

The first test concerns Klebsiella pneumoniae. Conditions: Concentration 20 uM; ASSAY_TEST Inhibition of Bacterial Growth; detection method Absorption (OD600); MEDIA CAMHB; plate type 384well; NBS; CORNING #3640; time 18 hr.
Consider `O=C(Nc1cccc(Cl)c1)Nn1cnnc1`, for which the Inhibition turned out to be 6%.

As for `CN1CCC=C(C(=O)N2c3ccccc3Sc3ccc(Cl)cc32)C1.O=C(O)CCC(=O)O`, the Inhibition is given as -0.76%.

Consider `Nc1nc(O)c2nn(-c3ccccc3)nc2n1`, for which the Inhibition stood at 0.39%.

On to `O=[N+]([O-])c1ccc(NN=C(c2ccccc2)c2ccccc2)nc1`, for which the Inhibition came to 5.05%.

As for `CC1(c2ccc3ccccc3c2)CCC(=O)O1` (stereo unspecified), the Inhibition was found to be 5.94%.

For the compound `CCCCNC(=O)Nc1ccccc1CC`, the Inhibition came out at 11.35%.

For the compound `Nc1ccc(C(=O)C(=O)c2ccc(N)cc2)cc1`, the Inhibition worked out at 1.88%.

Consider `COC(=O)Cc1[nH]c(Cl)nc1C(N)=O`, for which the Inhibition was 2.53%.

For the compound `CN(C)c1ccc(/C=C/C(=O)c2cc(Cl)ccc2O)cc1`, the Inhibition turned out to be 1%.

On to `N#CCc1cnc2ccccc2n1`, for which the Inhibition is 2.07%.

`Cn1c(=O)c2nc(CNc3ccc(C(=O)O)cc3)[nH]c2n(C)c1=O`: the Inhibition is 4.5%.

With `COc1cccc(-c2nnc(N)o2)c1`, the Inhibition was 8.97%.

As to `O=C(c1cccnc1)N1CCN(c2ccccc2Cl)CC1`, the Inhibition was determined as 11.81%.

For `Cn1cnc([N+](=O)[O-])c1Sc1nc[nH]n1`, the Inhibition worked out at 17.02%.

For `CC(=O)Nc1nc(C)c(CCC2OCCO2)c(O)n1`, the Inhibition is reported as 16.29%.

`NC(=O)c1nnsc1-c1ccc(-c2snnc2C(N)=O)cc1`: the Inhibition was 2.92%.

Turning to `C[C@]12CC[C@H](O)CC1=CC[C@@H]1[C@@H]2CC[C@]2(C)c3n[nH]cc3C[C@@H]12`, the Inhibition was found to be 4.71%.

Regarding `Cc1ccccc1NC(=O)C(=O)Nc1ccccc1C`, the Inhibition is -3.39%.

As for `COc1ccn(C2CCCCO2)c(=O)n1` (stereo unspecified), the Inhibition is on record as 6.04%.

As for `Cn1c(=O)c2c(nc(N3CCOCC3)n2C)n(C)c1=O`, the Inhibition was determined as 9.52%.

`N#CC1=C(Nc2ccccc2Cl)SC(c2ccncc2)NC1=O` (stereo unspecified): the Inhibition is recorded as 12.56%.

`CC(C)c1ccc(-c2nc3ccccc3s2)cc1`: the Inhibition was 12.27%.

In the case of `Nc1cc2c3c(cccc3c1)C(=O)N(CCN1CCCC1)C2=O`, the Inhibition is reported as 19.29%.

For the compound `O=C1NCN(CCO)CN1`, the Inhibition worked out at 4.75%.

In the case of `c1ccc(-c2cc3ccccc3[nH]2)cc1` [2-PHENYL-1H-INDOLE], the Inhibition was determined as 15.65%.

For `FC(F)(F)c1nc2nc(Cl)c(Cl)nc2n1CCCN1CCOCC1`, the Inhibition came to 4.93%.

Regarding `CCOC(=O)c1cc2c(OC)c(OC)ccc2c2ncc(C#N)c(O)c12`, the Inhibition is 0.73%.

With `NC(CC(=O)Nc1cc(C(F)(F)F)ccc1Cl)=NO`, the Inhibition is reported as 22.22%.

As for `CCOc1ccc(NC(=O)Nc2cc(C(C)C)ccc2C)cc1`, the Inhibition is recorded as 0.84%.

As to `CN1CN(C)C(c2ccncc2)=C1c1ccncc1`, the Inhibition is 0.75%.

Regarding `N#Cc1nnn(-c2ccc(Cl)cc2)c1N`, the Inhibition is on record as -5.78%.

Take `CCOC(=O)CSc1nc2nc(Cl)c(Cl)[nH]c-2n1`: the Inhibition was 8.77%.

In the case of `Cn1c(=O)c2c(nc(Cc3ccc(N)cc3)n2C)n(C)c1=O`, the Inhibition is reported as 16.58%.

For the compound `CCC(C)(C)c1ccc(Oc2cccc(C(=O)O)c2)cc1`, the Inhibition is 17.33%.

For the compound `CNC(=O)Nc1ccc(S(N)(=O)=O)cc1`, the Inhibition was 19.46%.

As to `CCOC(=O)CCCN(c1[nH]c(C)c(C)c1C#N)S(=O)(=O)c1ccc(C)cc1`, the Inhibition was 14.1%.

For the compound `COc1cc(Cl)c(CC(=O)c2c[nH]c3ccccc23)cc1OC`, the Inhibition turned out to be 5.86%.

Consider `N#CC1=C(Nc2ccccc2Cl)SC(c2ccccc2O)NC1=O` (stereo unspecified), for which the Inhibition is 12.14%.

In another test the test system is Candida albicans. Particulars: 20 µM.
For the compound `O=C(Nc1cccc(Cl)c1)Nn1cnnc1`, the Inhibition worked out at 3.98%.

Turning to `CN1CCC=C(C(=O)N2c3ccccc3Sc3ccc(Cl)cc32)C1.O=C(O)CCC(=O)O`, the Inhibition is -1.22%.

As to `Nc1nc(O)c2nn(-c3ccccc3)nc2n1`, the Inhibition is -3.03%.

In the case of `O=[N+]([O-])c1ccc(NN=C(c2ccccc2)c2ccccc2)nc1`, the Inhibition was 3.51%.

Take `CC1(c2ccc3ccccc3c2)CCC(=O)O1` (stereo unspecified): the Inhibition was 2.15%.

Consider `CCCCNC(=O)Nc1ccccc1CC`, for which the Inhibition is 3.55%.

For the compound `Nc1ccc(C(=O)C(=O)c2ccc(N)cc2)cc1`, the Inhibition is 2.62%.

In the case of `COC(=O)Cc1[nH]c(Cl)nc1C(N)=O`, the Inhibition amounted to 1.21%.

As for `CN(C)c1ccc(/C=C/C(=O)c2cc(Cl)ccc2O)cc1`, the Inhibition stood at 8.13%.

In the case of `N#CCc1cnc2ccccc2n1`, the Inhibition is -2.07%.

For `Cn1c(=O)c2nc(CNc3ccc(C(=O)O)cc3)[nH]c2n(C)c1=O`, the Inhibition came out at 2.41%.

`COc1cccc(-c2nnc(N)o2)c1`: the Inhibition turned out to be 1.68%.

Regarding `O=C(c1cccnc1)N1CCN(c2ccccc2Cl)CC1`, the Inhibition is 2.66%.

Regarding `Cn1cnc([N+](=O)[O-])c1Sc1nc[nH]n1`, the Inhibition was found to be 2.6%.

With `CC(=O)Nc1nc(C)c(CCC2OCCO2)c(O)n1`, the Inhibition amounted to 5.32%.

Regarding `NC(=O)c1nnsc1-c1ccc(-c2snnc2C(N)=O)cc1`, the Inhibition is -1.56%.

Consider `C[C@]12CC[C@H](O)CC1=CC[C@@H]1[C@@H]2CC[C@]2(C)c3n[nH]cc3C[C@@H]12`, for which the Inhibition is -0.24%.

Take `Cc1ccccc1NC(=O)C(=O)Nc1ccccc1C`: the Inhibition turned out to be 6.51%.

With `COc1ccn(C2CCCCO2)c(=O)n1` (stereo unspecified), the Inhibition is 0.65%.

As for `Cn1c(=O)c2c(nc(N3CCOCC3)n2C)n(C)c1=O`, the Inhibition worked out at 2.91%.

Take `N#CC1=C(Nc2ccccc2Cl)SC(c2ccncc2)NC1=O` (stereo unspecified): the Inhibition worked out at 4.49%.

Take `CC(C)c1ccc(-c2nc3ccccc3s2)cc1`: the Inhibition was determined as 8.12%.

Take `Nc1cc2c3c(cccc3c1)C(=O)N(CCN1CCCC1)C2=O`: the Inhibition was -1.62%.

On to `O=C1NCN(CCO)CN1`, for which the Inhibition came out at 0.72%.

Take `c1ccc(-c2cc3ccccc3[nH]2)cc1` [2-PHENYL-1H-INDOLE]: the Inhibition turned out to be 3.85%.

With `FC(F)(F)c1nc2nc(Cl)c(Cl)nc2n1CCCN1CCOCC1`, the Inhibition turned out to be 5.42%.

Regarding `CCOC(=O)c1cc2c(OC)c(OC)ccc2c2ncc(C#N)c(O)c12`, the Inhibition was 5.12%.

Turning to `NC(CC(=O)Nc1cc(C(F)(F)F)ccc1Cl)=NO`, the Inhibition turned out to be 3.79%.

Turning to `CCOc1ccc(NC(=O)Nc2cc(C(C)C)ccc2C)cc1`, the Inhibition amounted to 0.78%.

Take `CN1CN(C)C(c2ccncc2)=C1c1ccncc1`: the Inhibition is -0.59%.

On to `N#Cc1nnn(-c2ccc(Cl)cc2)c1N`, for which the Inhibition worked out at 0.88%.

Consider `CCOC(=O)CSc1nc2nc(Cl)c(Cl)[nH]c-2n1`, for which the Inhibition is 0.89%.

As to `Cn1c(=O)c2c(nc(Cc3ccc(N)cc3)n2C)n(C)c1=O`, the Inhibition is -1.67%.

In the case of `CCC(C)(C)c1ccc(Oc2cccc(C(=O)O)c2)cc1`, the Inhibition turned out to be 8.87%.

With `CNC(=O)Nc1ccc(S(N)(=O)=O)cc1`, the Inhibition turned out to be 3.31%.

`CCOC(=O)CCCN(c1[nH]c(C)c(C)c1C#N)S(=O)(=O)c1ccc(C)cc1`: the Inhibition was -2.66%.

`COc1cc(Cl)c(CC(=O)c2c[nH]c3ccccc23)cc1OC`: the Inhibition worked out at 3.17%.

As for `N#CC1=C(Nc2ccccc2Cl)SC(c2ccccc2O)NC1=O` (stereo unspecified), the Inhibition is 4.82%.
